Records with an inconclusive call do not appear. The source made the active and inactive calls. Calls follow the shape of the dose curve; as a rule, active = well fitted inhibition curve with a large enough effect; inconclusive = small, poorly fitted or top-dose-only effect; inactive = flat fitted curve, though single readings scatter. *1 amine or outer side, *2 acyl side, *3 side chain or, on linkers, in order; H or OH if unused. Where a SMILES comes first, the peptide text is derived from it. [ ]: non-standard residue; d: D form. X13 = O=C(C(CC(O)CO)O[*:1])[*:2]; NMeV = CN[CH](C(=O)O)C(C)C; NMeA = CN[CH](C)C(=O)O; βAla = NCCC(=O)O
How the values were obtained:
Assay in all cases: Cytotoxic Profiling of Annotated Libraries Using Quantitative High-Throughput Screening (AID 1296008); also: nearly all actives have a fitted effect of over 60% in size
Settings in all cases: Five cell lines viability, CellTiter-Glo ATP luminescence, 48-72 h; max response: hits give low values
CRL-7250 = normal cell line; test system: CRL-7250
How it was run: (§1)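 Compounds were pin-transferred onto cells and incubated 48 or 72 hr at 37 degree Celsius, 95% humidity. CellTiter-Glo was added, plates sat 10 min at room temperature, then ATP-coupled luminescence was imaged as the viability read-out.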

HEK293 = test system: HEK293
How it was run: as §1

HaCat = test system: HaCat
How it was run: as §1

KB-3-1 = test system: KB-3-1
How it was run: as §1

NIH3T3 = test system: NIH3T3
How it was run: as §1

Measured: max response
% is scaled to controls: 0 for no effect and ±100 for the full control effect.

CC1=C2CC(O)(C(C)(C)O)C(O[C@@H]3O[C@H](CO)[C@@H](O)[C@H](O)[C@H]3O)CC(C)C2CC1=O (stereo not given in full)
inactive: CRL-7250 2.9% | HEK293 -24.8% | HaCat | KB-3-1 7.73% | NIH3T3

CCC(C)C1NC(=O)C2CCCN2C(=O)C(CC(O)CO)OC(=O)CCNC(=O)C(C)N(C)C(=O)C(C(C)C)N(C)C1=O (stereo not given) (cyclo([X13]PI[NMeV][NMeA][βAla]); configuration not given here)
inactive: CRL-7250 -8.24% | HEK293 2.6% | HaCat | KB-3-1 9.21% | NIH3T3

CC1=C[C@H](O)[C@H]2C(C)(C)CCC[C@]2(C)[C@@]1(O)CO
inactive: CRL-7250 -1.57% | HEK293 -4.11% | HaCat 3.1% | KB-3-1 | NIH3T3

C=CC1(C)C=C2CC[C@H]3[C@@](C)(C(=O)O)CCC[C@]3(C)C2CC1 (stereo not given in full)
inactive: CRL-7250 -9.61% | HEK293 2.61% | HaCat 3.4% | KB-3-1 5.04% | NIH3T3

Cc1c(-c2ccc3c(c2)OCO3)oc2ccc(C(O)C(C)O)cc12 (stereo not given)
inactive: CRL-7250 -2.17% | HEK293 -10.1% | HaCat | KB-3-1 | NIH3T3

CC(=O)NC(C(=O)OC1CCC(C)(C)C2CC=C3C(=O)OCC3C12C)C(C)C (stereo not given)
inactive: CRL-7250 | HEK293 -2.64% | HaCat | KB-3-1 | NIH3T3 4.96%

CC1(C)CC[C@]2(C(=O)O[C@@H]3O[C@H](CO)[C@@H](O)[C@H](O)[C@H]3O)CC[C@]3(C)C(=CCC4[C@@]5(C)C[C@@H](O)[C@H](O)[C@@](C)(CO)C5[C@H](O)C[C@]43C)C2[C@@H]1O (stereo not given in full)
inactive: CRL-7250 | HEK293 -12.5% | HaCat 1.4% | KB-3-1 | NIH3T3

CNc1nc(Cc2ccccc2)nc2c1CCNC[C@@H]2C
inactive: CRL-7250 -3.14% | HEK293 -0.288% | HaCat -17.6% | KB-3-1 -9.65% | NIH3T3

CC1CC(O)/C=C/C(O)/C=C\C(=O)O1 (stereo not given)
inactive: CRL-7250 0.731% | HEK293 -11.1% | HaCat | KB-3-1 | NIH3T3

CO[C@H]1c2cc(C(C)C)c(O)c(O)c2[C@@]23CCCC(C)(C)C2[C@@H]1OC3=O (stereo not given in full)
inactive: CRL-7250 | HEK293 -7.48% | HaCat | KB-3-1 | NIH3T3

N[C@@H](CCNCc1ccc(Cl)cc1)C(=O)N1CCCCC1
inactive: CRL-7250 | HEK293 2.57% | HaCat | KB-3-1 7.85% | NIH3T3 -2.5%

C=C1C2(C)CC3C4(C)C=CC(=O)OC(C)(C)C4CCC3(C)C1(C(=O)OC)C(=O)C(C)(O)C2=O (stereo not given)
inactive: CRL-7250 -7.15% | HEK293 -101% | HaCat | KB-3-1 | NIH3T3

CS(=O)(=O)c1ccccc1N1CCN(c2nc3c(c(=O)[nH]2)CSCC3)CC1
inactive: CRL-7250 0.787% | HEK293 1.58% | HaCat | KB-3-1 -11.7% | NIH3T3 -5.12%

C/C=C/C(=O)OC1/C=C/C(O)C(OC(C)=O)CCC(=O)OC1C (stereo not given)
inactive: CRL-7250 -1.17% | HEK293 3.73% | HaCat | KB-3-1 -2.1% | NIH3T3

O=C(Nc1ccn(Cc2c(F)cccc2C(F)(F)F)n1)c1c(F)cccc1F
inactive: CRL-7250 -12.9% | HEK293 1.72% | HaCat | KB-3-1 | NIH3T3 2.19%

C/C(=C\C(=O)C[C@@]12C(=O)O[C@]3(C)CC[C@H]1C[C@H]23)C(N)=O
inactive: CRL-7250 -61.5% | HEK293 -18.5% | HaCat | KB-3-1 | NIH3T3

CN(C)CC(c1ccc(O)cc1)C1(O)CCCCC1 (stereo not given)
inactive: CRL-7250 2.79% | HEK293 2.78% | HaCat -0.565% | KB-3-1 | NIH3T3

COC(=O)C1=CO[C@@H](O[C@@H]2O[C@H](CO)[C@@H](O)[C@H](O)[C@H]2O)/C(=C\CO)[C@@H]1CC(=O)OCCc1ccc(O)cc1
inactive: CRL-7250 0.106% | HEK293 2.34% | HaCat | KB-3-1 | NIH3T3

CC1(C)C[C@@H]2[C@H](C1)[C@@]1(C)C[C@]13C(O)OC[C@]3(O)[C@H]2O (stereo not given in full)
inactive: CRL-7250 -3.6% | HEK293 -0.838% | HaCat | KB-3-1 | NIH3T3

— PubChem BioAssay (NCATS)
